Data taken from PubChem BioAssay (NCATS).
The source made the active and inactive calls. The call rests on the fitted dose curve; in most records, active means well fitted curve in the direction sought with a large enough effect; inactive means no such curve, though single readings can be large or run the other way.

These molecules were tested against Alpha-galactosidase (Coffea arabica) (UniProt Q42656) (assay: Counterscreen for Glucocerebrosidase Inhibitors: qHTS Assay for Coffee Bean alpha-Galactosidase at pH 5.9 (AID 998)). Conditions: coffee bean alpha-galactosidase enzyme assay; series mostly up to 76.9 µM.
Chain of Alpha-galactosidase (Coffea arabica) (Q42656 whole entry, looked up): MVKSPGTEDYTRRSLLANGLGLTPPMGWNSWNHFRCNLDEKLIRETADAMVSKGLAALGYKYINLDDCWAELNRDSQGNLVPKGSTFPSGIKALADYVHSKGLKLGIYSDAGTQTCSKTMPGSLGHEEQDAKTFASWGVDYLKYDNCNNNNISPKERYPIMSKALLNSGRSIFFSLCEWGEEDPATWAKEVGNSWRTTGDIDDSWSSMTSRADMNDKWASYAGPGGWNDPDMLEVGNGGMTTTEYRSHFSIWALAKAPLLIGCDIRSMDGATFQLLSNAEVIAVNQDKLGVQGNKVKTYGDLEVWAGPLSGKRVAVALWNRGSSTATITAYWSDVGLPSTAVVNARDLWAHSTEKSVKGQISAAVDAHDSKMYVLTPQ
How it was run: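 In 50 mM citric acid pH 5.9 with 0.005% Tween-20, coffee bean enzyme hydrolyses 80 uM 4-MU alpha-D-galactopyranoside over 20 min at RT. Activity is normalized to controls; AC50 comes from Hill-modelled concentration-response data.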
With `CC1=C(/C=C/C(C)=C/C=C/C(C)=C/C(=O)Nc2ccc(O)cc2)C(C)(C)CCC1` the outcome was “inactive”. With `CCOC(=O)c1ncn2c1CN(C)C(=O)c1cc(F)ccc1-2` the outcome was “inactive”. In the case of `OCCN1CCN(CCCN2c3ccccc3Sc3ccc(C(F)(F)F)cc32)CC1`, the outcome is reported as “inactive”. With `Cn1ccc2cc3c(cc21)CCN3C(=O)Nc1cccnc1` the outcome was “inactive”. In the case of `Fc1ccc([C@@H]2CCNC[C@H]2COc2ccc3c(c2)OCO3)cc1`, the outcome is reported as “inactive”. In the case of `C[C@](N)(Cc1ccc(O)c(O)c1)C(=O)O`, the outcome is reported as “inactive”. For `CC(=O)N[C@@H](CS)C(=O)O`, the outcome was “inactive”. `COc1cc2c(c(OC)c1OC)-c1ccc(OC)c(=O)cc1[C@@H](NC(C)=O)CC2` was tested, and the outcome was “inactive”. `Cc1nc2n(c(=O)c1CCN1CCC(c3noc4cc(F)ccc34)CC1)CCCC2` was tested, and the outcome was “inactive”. For `CCCNC(=O)NS(=O)(=O)c1ccc(Cl)cc1`, the outcome was “inactive”. With `CC(C)[N+](C)(CCOC(=O)C1c2ccccc2Oc2ccccc21)C(C)C` the outcome was “inactive”. `COC(=O)Nc1nc2ccc(C(=O)c3cccs3)cc2[nH]1` was tested, and the outcome was “inactive”. With `CCN(CC)C(=S)SSC(=S)N(CC)CC` the outcome was “inactive”. For `CCCCc1oc2ccccc2c1C(=O)c1cc(I)c(OCCN(CC)CC)c(I)c1`, the outcome was “inactive”. With `O=C(c1ccc(OCCN2CCCCC2)cc1)c1c(-c2ccc(O)cc2)sc2cc(O)ccc12` the outcome was “inactive”. With `CN(C)CC/C=C1\c2ccccc2COc2ccccc21` the outcome was “inactive”. For `CC[N+](CC)(CC)CC`, the outcome was “inactive”. For `Nc1nnc(-c2cccc(Cl)c2Cl)c(N)n1`, the outcome was “inactive”. `Nc1nc(N)c2nc(-c3ccccc3)c(N)nc2n1` was tested, and the outcome was “inactive”. With `NC(=O)OCC(COC(N)=O)c1ccccc1` the outcome was “inactive”. With `CCN(CC)CCNC(=O)c1cc(Cl)c(N)cc1OC` the outcome was “inactive”. `COc1ccc(Cc2nccc3cc(OC)c(OC)cc23)cc1OC` was tested, and the outcome was “inactive”. For `Cc1[nH]c(=O)c(C#N)cc1-c1ccncc1`, the outcome was “inactive”. In the case of `OCCN1CCN(CCCN2c3ccccc3Sc3ccc(Cl)cc32)CC1`, the outcome is reported as “inactive”. In the case of `CC(=O)CCCCn1c(=O)c2c(ncn2C)n(C)c1=O`, the outcome is reported as “inactive”. For `NNCCc1ccccc1`, the outcome was “inactive”. With `CC(C)(C)NC(=O)[C@H]1CC[C@H]2[C@@H]3CC[C@H]4NC(=O)C=C[C@]4(C)[C@H]3CC[C@]12C` the outcome was “inactive”. For `CN1CCN(C2=Nc3ccccc3Oc3ccc(Cl)cc32)CC1`, the outcome was “inactive”. In the case of `Cc1ccccc1N1C(=O)c2cc(S(N)(=O)=O)c(Cl)cc2NC1C` (stereo not given), the outcome is reported as “inactive”. `O=c1n(CCCN2CCN(c3cccc(Cl)c3)CC2)nc2ccccn12` was tested, and the outcome was “inactive”. `COc1cc(Cc2cnc(N)nc2N)cc(OC)c1OC` was tested, and the outcome was “inactive”. For `Cc1cnc(C(=O)NCCc2ccc(S(=O)(=O)NC(=O)NC3CCCCC3)cc2)cn1`, the outcome was “inactive”. For `CC1=NS(=O)(=O)c2cc(Cl)ccc2N1`, the outcome was “inactive”. For `Cc1cn[nH]c1`, the outcome was “inactive”. With `NS(=O)(=O)Cc1noc2ccccc12` the outcome was “inactive”.
